Inconclusive results are not listed. The source made the active and inactive calls. How the source made its calls, unless noted: active means hit-call score of the fitted dose curve at least 0.9, where 1 is the maximum; inactive means score below 0.9.
Assays:
[1] = CCTE_Shafer_MEA_acute_LDH: CCTE's Lactate Dehydrogenase Assay for Cytotoxicity in the Neural Acute Assay, Shafer Lab (AID 2284086; active means hit-call score of the fitted dose curve at least 0.9, where 1 is the maximum;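 further: active means LDH release rises above DMSO vehicle level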)
In short: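 Released lactate dehydrogenase, read at 490 nm, indicated cytotoxicity after acute 40-min compound treatment of rat cortical neuron networks grown on 48-well MEA plates.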

[2] = CCTE_Shafer_MEA_dev_mutual_information_norm: CCTE's Neural Network Formation Assay for Mutual Information Normalization, Shafer Lab (AID 2284091);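 on AC50: mutual information between electrodes summarised as area under curve across four recording days; potency is for a decrease in mutual information relative to DMSO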
In short: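 Rat cortical cultures, 48-well MEA, continuous exposure DIV 0–12 with full media/compound change DIV 5 and 9. Readout: inter-electrode mutual information, AxIS adaptive spike detection; AUC across DIV 5/7/9/12 recordings; DMSO baseline, negative fitting direction.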

[3] = CCTE_Shafer_MEA_dev_correlation_coefficient_mean: CCTE's Neural Network Formation Assay for Mean Correlation Coefficient, Shafer Lab (AID 2284093);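 on AC50: well mean pairwise spike train correlation integrated as AUC over recording days 5 to 12; potency fitted for loss of correlation relative to DMSO vehicle wells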
In short: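 Rat cortical cultures, 1.5 x 10^5 cells/well, dosed from day 0 for 12 days. Spontaneous spikes recorded DIV 5/7/9/12; electrode-pair correlation coefficients averaged, AUC taken. Fit in loss direction vs DMSO.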

[4] = UKN4_HCS_LUHMES_neurite_outgrowth: University of Konstanz (UKN) Leist Lab Neurite Outgrowth Assay in human LUHMES cells (UKN4) (AID 2284206); settings: actives raise or lower the signal
In short: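 2-day-differentiated LUHMES, 24 h cpd exposure, live calcein-AM + H-33342 stain, HCS fluorescence imaging of neurite area; DMSO = baseline, bidirectional fit.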

[5] = IUF_NPC1b_proliferation_BrdU_72hr: Leibniz Research Institute for Environmental Medicine (IUF) 72-hour Neural Progenitor Cell Bromodeoxyuridine (BrdU) Proliferation Assay (NPC1b) (AID 2284207)
Experimental: IUF_NPC1 is a cell-based, multiplexed assay that uses hNPC, a human primary neural progenitor cells, with measurements taken at 72 hours after chemical dosing in a 96-well plate. Human neural progenitor cells (hNPC) are generated from human fetal brain cortex at gestational week (GW) 16-19. Grown in suspension culture and under proliferative conditions (proliferation media and growth factors), these cells represent neural progenitor cell proliferation. In the NPC1 assay, hNPC's are exposed to the test compound for 72h. Cell proliferation is assessed as an increase in sphere area using automated phase contrast imaging and as incorporation of Bromodeoxyuridine (BrdU) during DNA synthesis using a luminescence-based cell proliferation ELISA. In parallel, the cell viability is assessed using an alamar blue viability assay and the cytotoxicity using a lactate dehydrogenase dependent membrane integrity assay.IUF_NPC1b_proliferation_BrdU_72hr is one of 4 assay components measured from the IUF_NPC1 assay. It is designed to measure cell proliferation as assessed by the incorporation of Bromodeoxyuridine (BrdU) in the last 16 h of a 72 h compound exposure using a luminescence-based cell proliferation ELISA.Data from the IUF_NPC1b_proliferation_BrdU component was analyzed at the endpoint IUF_NPC1b_proliferation_BrdU in the positive analysis fitting direction relative to DMSO as the negative control and baseline of activity. Using a type of growth reporter, gain or loss-of-signal activity can be used to understand cell proliferation effects.
After the cell expansion period, the cells are cultured for up to four weeks in which they are passaged every week. Between one to three days after passaging, depending on the size chosen for passaging, spheres at a size of 0.3 mm are used in the assay. For the assessment of neural progenitor cell proliferation, the spheres are plated in poly-Hema coated 96-well U-bottom plates filled with proliferation medium containing growth factors (EGF and FGF). One 0.25 - 0.35 mm big sphere is plated in the middle of each well. Within 3 days NPCs proliferate and grow in size. Cultivation during the test method is performed at 37C and 5% CO2 at a pH of 7.2-7.6. As a positive control, spheres are cultivated in the absence of growth factors (EGF and FGF), which dramatically reduces proliferation. Exposure starts on the plating day (day 0) and is continued over three days, without chemical renewal, until the experiment is terminated. The assay is terminated by the assessment of cell viability, cytotoxicity, and proliferation by BrdU. All endpoints are generated from the same experimental run and from each well/sphere in the 96-well plate.

[6] = IUF_NPC1a_proliferation_area_72hr: Leibniz Research Institute for Environmental Medicine (IUF) 72-hour Neural Progenitor Cell Proliferation Area Assay (NPC1a) (AID 2284208)
In short: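 Proliferation is scored as sphere area gain in primary human fetal neural progenitors treated for 72 h in EGF/FGF-containing medium. Viability, LDH and BrdU readouts come from the same wells.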

[7] = IUF_NPC1_viability_72hr: Viability Assessment at 72 hours in the Leibniz Research Institute for Environmental Medicine (IUF) Neural Progenitor Cell Proliferation Assay (NPC1) (AID 2284209)
In short: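 Each well receives one 0.3 mm progenitor sphere from fetal brain cortex; test chemical is added at plating and left three days. Viability comes from alamar blue fluorescence, multiplexed with LDH and BrdU readouts in the same well.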

[8] = CCTE_Mundy_HCI_Cortical_Synap_Neur_Matur_NeuriteSpotCountPerNeuriteLength: CCTE's Synaptogenesis and Neurite Maturation Assay in rat cortical cells for Neurite Spot Count per Neurite Length, Mundy Lab (AID 2284210)
In short: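 Rat primary cortical cultures, glia arrested with AraC at DIV 5, were dosed with media change at DIV 7 and fixed at DIV 12. Synaptophysin puncta per MAP2-labelled neurite length were quantified by high-content imaging versus DMSO.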

[9] = CCTE_Mundy_HCI_Cortical_Synap_Neur_Matur_BPCount: CCTE's Synaptogenesis and Neurite Maturation Assay in rat cortical cells for Branch Point Count, Mundy Lab (AID 2284211)
In short: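 Branch point number is quantified by automated imaging of fluorescently labelled neurites and synapses in rat primary cortical neurons exposed from DIV 7 to DIV 12. Activity is analysed relative to DMSO negative control.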

[10] = UKN2_HCS_IMR90_neural_migration: University of Konstanz (UKN) Leist Lab Neural Crest Cell Migration Assay in human induced IMR90 Pluripotent Stem Cells (UKN2) (AID 2284204); settings: actives raise or lower the signal
Experimental: UKN2_HCS_IMR90 is a cell-based, multiplexed-readout assay screening for neural crest cell migration and cell viability that uses IMR90 (neural crest cells differentiated from iPSC), a human embryo cell line, with measurements taken at […] after chemical dosing in a microplate: 96-well plate. UKN2, also known as cMINC, is an assay that uses IMR90 cells (neural crest cells differentiated from iPSC) as a model of neural crest cell migration. 24 hr after cell seeding, cell migration was initiated and proceeded for 24 hr. Then, chemical was applied, and after 24 hr of exposure migration and viability were assessed using high-content imaging of cells stained with calcein-AM and Hoechst H-33342.UKN2_HCS_IMR90_neural_migration is an assay component measured from the UKN2_HCS_IMR90 assay. It is designed to make measurements of neural crest cell migration, a form of morphology reporter, as detected with Fluorescence intensity signals by HCS Fluorescent Imaging.The assay endpoint UKN2_HCS_IMR90_neural_migration was analyzed with bidirectional fitting relative to DMSO as the negative control and baseline of activity. Using a type of morphology reporter, gain or loss-of-signal activity can be used to understand developmental effects. […]
The wells are coated with PLO/laminin/fibronectin. […] Quantification of migration and viability is done by high content imaging analysis.

O=C(N[C@@H](c1ccccc1)[C@@H]1CCCCN1)c1cccc(C(F)(F)F)c1Cl
outcome [1]: inactive

CN(C)C(=O)NC1(c2ccccc2)CCN(CCC[C@]2(c3ccc(Cl)c(Cl)c3)CCCN(C(=O)c3ccccc3)C2)CC1
outcome [1]: inactive

CC(N)=O
outcome [1]: inactive

O=C(O)CN(CC(=O)O)CC(=O)O
outcome [1]: inactive

CCN(CC)CCOc1ccc(C(=C(Cl)c2ccccc2)c2ccccc2)cc1
outcome [1]: inactive

CC1=C(C)S(=O)(=O)CCS1(=O)=O
outcome [1]: inactive

Nc1nc(=S)c2[nH]cnc2[nH]1
outcome [1]: inactive

CC(C)NCC(O)c1ccc(O)c(O)c1 (stereo not drawn)
outcome [1]: inactive

NC(=Nc1ccccc1)Nc1ccccc1
outcome [1]: inactive

CC(C)COC(=O)CCCCC(=O)OCC(C)C
outcome [1]: inactive

OCC(O)CO
outcome [2]: inactive
outcome [3]: inactive
outcome [4]: inactive
outcome [5]: inactive
outcome [6]: inactive
outcome [7]: inactive
outcome [8]: inactive
outcome [9]: inactive

CC(=O)CC(c1ccccc1)c1c(O)c2ccccc2oc1=O (stereo not drawn)
outcome [2]: inactive
outcome [3]: inactive
outcome [5]: inactive
outcome [6]: inactive
outcome [7]: inactive
outcome [8]: inactive
outcome [9]: inactive

CCCC(=O)O
outcome [1]: inactive

Cc1cc(Cc2ccc(N)c(C)c2)ccc1N
outcome [1]: inactive

Oc1ccc(O)cc1
outcome [1]: inactive

c1ccc2occc2c1
outcome [1]: inactive

OCC(CO)n1cnc(-c2ccc(F)cc2)c1-c1ccnc(Oc2ccccc2)n1
outcome [1]: inactive

O=C1NC(=O)C(c2ccccc2)(c2ccccc2)N1
outcome [2]: inactive
outcome [3]: inactive
outcome [10]: inactive
outcome [4]: inactive
outcome [5]: inactive
outcome [6]: inactive
outcome [7]: inactive
outcome [8]: inactive

Cc1ccc(C(C)(C)C)c(O)c1
outcome [1]: inactive

Cc1cc(SC2=C(O)C[C@@](CCc3ccc(N)cc3)(C(C)C)OC2=O)c(C(C)(C)C)cc1CO
outcome [1]: inactive

CN(C)CCCN1c2ccccc2Sc2ccc(Cl)cc21
outcome [1]: inactive
AC50 [2]: 5.4 µM (active)
AC50 [3]: 5.87 µM (active)
AC50 [10]: 8.89 µM (active)
AC50 [4]: 6.73 µM (active)
AC50 [5]: 4.53 µM (active)
AC50 [6]: 11.8 µM (active)
AC50 [7]: 18.8 µM (active)
AC50 [8]: 28.4 µM (active)
AC50 [9]: 12.8 µM (active)

CN(C)C(=O)NC1(c2ccccc2)CCN(CC[C@@]2(c3ccc(F)c(F)c3)CN(C(=O)c3ccccc3)CCO2)CC1
outcome [1]: inactive

C/C=C/c1ccc(OC)cc1
outcome [1]: inactive

COC(=O)[C@H]1[C@H]2C[C@@H]3c4[nH]c5cc(OC)ccc5c4CCN3C[C@H]2C[C@@H](OC(=O)c2cc(OC)c(OC)c(OC)c2)[C@@H]1OC
outcome [1]: inactive
AC50 [2]: 5.56 µM (active)
AC50 [3]: 10 µM (active)

COc1ccc(OC(F)(F)F)cc1CN[C@H]1CCCN[C@H]1c1ccccc1
outcome [1]: inactive

CCCCC(CC)COP(=O)(OCC(CC)CCCC)OCC(CC)CCCC (stereo not drawn)
outcome [1]: inactive

CCc1cc(C2=C(C(=O)O)N(c3ccccc3C(F)(F)F)S(=O)(=O)c3ccccc32)cc2c1OCO2
outcome [1]: inactive
